Assay results from PubChem BioAssay AID504834 (National Center for Advancing Translational Sciences (NCATS), 2011).
Hit rate of the full screen: of about 320,000 compounds, about 22,000 (6.9%) were called active. Inconclusive results (about 27%) are left out. Calls come from the whole dose curve; as a rule, active = well fitted inhibition curve with a large enough effect; inconclusive = small, poorly fitted or top-dose-only effect, or another doubt; inactive = no such curve, though single readings can be large or run the other way. The entries come from a sample that favours actives as a whole.

Test: Primary qHTS for delayed death inhibitors of the malarial parasite plastid, 96 hour incubation
Settings: P. falciparum luciferase reporter growth; series mostly up to 28.7 µM; activity change, negative = inhibition: at the top concentration
In short: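 Two parasite generations (96 h, 37 C, 5% CO2) of compound exposure in infected erythrocytes (0.05% parasitemia, 2% hematocrit). Luciferase-reporter P. falciparum; decreased luminescence indicates inhibited growth, aimed at apicoplast-acting delayed death.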
% is set by controls: 0 for no effect and ±100 for the full control effect; potency is the fitted concentration of half-maximal effect.

Structure (SMILES) | activity change, negative = inhibition | Potency
CCS(=O)(=O)c1ccc(-c2cccc(NC(=O)c3ccc(Br)o3)c2)nn1 | 1.83% (inactive) | –
Cc1cc(=O)n2[nH]c(-c3cccc(Cl)c3)cc2n1 | -30.1% (inactive) | –
CC(C)[C@H](NC(=O)N1CC(=O)Nc2ccccc21)C(=O)N[C@@H](Cc1c[nH]c2ccccc12)C(=O)O | -23.4% (inactive) | –
O=C(CCCCO)c1ccc(O)c(Cl)c1 | 104% (inactive) | –
O=C(Nc1n[nH]c(C(F)(F)F)n1)c1cccs1 | 41.7% (inactive) | –
C/C(=C\c1ccco1)CN1CCC(N2CCC(C(=O)N3CCOCC3)CC2)CC1 | – | 5.86 µM (active)
Cc1cc(Nc2ccc(C(=O)N3CCCCC3)cc2)c2cccc(C)c2n1 | 11.2% (inactive) | –
COc1ccc(CNC(=O)COc2ccccc2C(=O)c2cnn(-c3ccccc3)c2)cc1OC | -44.8% (inactive) | –
CN(c1ccccc1)S(=O)(=O)c1ccc2[nH]c(=O)[nH]c2c1 | 11.2% (inactive) | –
CN(Cc1ccccc1)C(=O)C1CCCN(c2ncnc3c2nc2n3CCCCC2)C1 (stereo unspecified) | – | 14.7 µM (active)
CSc1nc2ccccc2c(=O)n1Cc1ccc(F)cc1 | -1.4% (inactive) | –
O=C(COC(=O)c1ccc[nH]c1=O)Nc1ccc2c(c1)OC(F)(F)O2 | 6.84% (inactive) | –
Cc1ccc(CNS(=O)(=O)CCNC(=O)c2ccccc2)cc1 | 17.1% (inactive) | –
Cc1ccc(NC(=O)NCC(c2cccnc2)N2CCOCC2)cc1 (stereo unspecified) | 11.9% (inactive) | –
CCOC(=O)Nc1ccc2c(c1)N(C(=O)CCCl)c1ccccc1[S@]2=O | -14.6% (inactive) | –
O=C(COc1ccccc1O)NC1CCCC1 | -9.08% (inactive) | –
COc1cc(Cl)ccc1OCc1cc(C(=O)N2CC[C@@H]3CCCC[C@H]3C2)no1 | -29.8% (inactive) | –
COc1ccc(CCNc2nc(C)cc(C)n2)cc1OC | 0% (inactive) | –
Cc1cc(C(=O)OC(C)C(=O)NC2CCCCC2C)c(C)o1 (stereo unspecified) | 3.99% (inactive) | –
O=C(O)c1ccccc1N=N/C(=N/Nc1cc(S(=O)(=O)O)ccc1O)c1ccccc1 | 15.8% (inactive) | –
O=[N+]([O-])c1cccc2ncccc12 | 2.85% (inactive) | –
COc1ccc(CCNC(=O)COc2ccc3c(c2)OCO3)cc1 | -6.72% (inactive) | –
O=C(C1CC(=O)N(C2CCCCC2)C1)N1CCN(c2ccccc2)CC1 (stereo unspecified) | -5.68% (inactive) | –
CC(CCc1ccc(O)cc1)NCc1ccc(Cl)cc1Cl (stereo unspecified) | 22.2% (inactive) | –
C/C(=N\NC(=O)CC(C)C)c1c(C(F)(F)F)[nH]n(-c2nc3ccccc3s2)c1=O | 0% (inactive) | –
COCC1CCN(C(=O)CCc2nnc(C3(c4ccc(Cl)cc4)CCC3)o2)C1 (stereo unspecified) | -0.798% (inactive) | –

Structure (SMILES) | activity change, negative = inhibition | Potency
COc1cc(C(=O)Nc2ncccc2C)ccc1OCC(=O)N1CCOCC1 | -9.13% (inactive) | –
NS(=O)(=O)c1ccc(NC(=S)NC(=O)c2cccnc2)cc1 | 31.3% (inactive) | –
COc1ccc(N2C(=O)CN=C2Nc2cccc(C)c2C)cc1OC | 25.7% (inactive) | –
Cc1ccc(NC(=O)Cn2c(C)csc2=O)cc1 | 57.6% (inactive) | –
O=S(=O)(Oc1ccccc1C(=S)N1CCOCC1)c1ccc(Cl)cc1 | -6.25% (inactive) | –
Cc1cc(C)cc(C(=O)NC(CC(N)=O)c2ccc(N3CCC(N4CCCCC4)CC3)c([N+](=O)[O-])c2)c1 (stereo unspecified) | 73.1% (inactive) | –
CCOC(=O)CSc1nc2c(c(=O)n(C)c(=O)n2C)n1Cc1ccccc1F | 74% (inactive) | –
O=C(O)CN1c2cccc3cccc(c23)S1(=O)=O | 16.1% (inactive) | –
O=CN1CCN(C(=O)c2ccc3c(c2)OCO3)CC1 | -14% (inactive) | –
CN(C)c1ccc(/C=C/C(=O)c2ccc(O)cc2)cc1[N+](=O)[O-] | -16.4% (inactive) | –
Cc1nc(C(=O)Nc2ccc(Cl)cc2)sc1C1(C)CC(c2ccccc2)=NO1 (stereo unspecified) | -1.05% (inactive) | –
CC(C)(C)c1ccc(OC2=CS(=O)(=O)c3ccccc32)cc1 | – | 9.28 µM (active)
CCCCCCC(O)(CCN1CCCCC1)c1ccccc1 (stereo unspecified) | 17.7% (inactive) | –
CCOC(=O)C1=C(C)Nc2nc3ccccc3n2C1c1cccs1 (stereo unspecified) | -13.8% (inactive) | –
CC(C)CC(O)C1CCN(C(=O)CCc2nnc(-c3ccc4c(c3)OCO4)o2)CC1 (stereo unspecified) | 26.7% (inactive) | –
COc1ccc(N2C(=O)C(CC(=O)Nc3ccccc3)N(Cc3ccc(OC)c(OC)c3)C2=O)cc1 (stereo unspecified) | 10.9% (inactive) | –
Cc1ccc(C(C)C)c(OCCSc2nc3ccccc3n2CC(=O)O)c1 | – | 13.1 µM (active)
CCCCOC(=O)CCCc1ccc([N+](=O)[O-])cc1[N+](=O)[O-] | 6.22% (inactive) | –
S=C1Nc2cc(Cl)ccc2Sc2ccccc21 | 16.5% (inactive) | –
COCCOC(=O)c1[nH]c2c(c1C)C(=O)CC(c1ccc(OC)cc1)C2 (stereo unspecified) | 10.5% (inactive) | –
O=C(Cn1cc(C(=O)C2CC2)c2ccccc21)Nc1ccccc1Cl | 15.4% (inactive) | –
Cc1ccnc(NS(=O)(=O)c2ccc(NC(=O)c3ccc(S(=O)(=O)N4CCOCC4)cc3)cc2)n1 | -31.3% (inactive) | –
Cc1cc(=O)oc2cc(OC(C)C(=O)NCCc3ccc(S(N)(=O)=O)cc3)ccc12 (stereo unspecified) | 2.05% (inactive) | –
CC1CCN(S(=O)(=O)c2ccc(NC(=O)C3CC(=O)N(c4ccccc4)C3)cc2)CC1 (stereo unspecified) | 4.87% (inactive) | –
CCN(CC(=O)NCc1cccs1)C(=O)/C=C/c1ccc(C)cc1 | -23.7% (inactive) | –
CC(C)CNS(=O)(=O)c1ccc(C(=O)Nc2ccc3c(c2)OCO3)cc1 | 0.709% (inactive) | –

Structure (SMILES) | activity change, negative = inhibition | Potency
Cc1nn(Cc2ccccc2Cl)c(Cl)c1C(=O)OC(C(=O)NC(N)=O)C(C)C (stereo unspecified) | – | 13.1 µM (active)
O=Cc1cn(Cc2ccccc2)nc1-c1cccnc1 | 10.1% (inactive) | –
NC(=O)C(Cc1ccccc1)NC(=O)C12CC3CC(CC(C3)C1)C2 (stereo unspecified) | 11.1% (inactive) | –
CCN1C(=O)[C@H]2[C@@H](c3ccc(-c4ccc(F)cc4)cc3)N[C@@](Cc3ccccc3)(C(=O)OC)[C@H]2C1=O | – | 5.86 µM (active)
CCCCCCn1cc(C(=O)O)c(=O)c2cc(F)c(N3CCCCC3)cc21 | -5.73% (inactive) | –
CCCCCN(C(=O)CCC(=O)OCC(=O)NC1CCC(C)CC1)c1c(N)n(CCCC)c(=O)[nH]c1=O (stereo unspecified) | – | 14.7 µM (active)
COC(=O)c1c(NC(=O)CN2CCN(S(=O)(=O)c3ccccc3[N+](=O)[O-])CC2)sc2c1CCC(C)C2 (stereo unspecified) | – | 9.28 µM (active)
Cc1sc(NC(=O)C2=COCCO2)c(C#N)c1C | 126% (inactive) | –
Nc1cccc(-c2cc(-c3ccccc3)nc(-c3cccc(N)c3)n2)c1 | – | 10.4 µM (active)
CCN(CC)CCOC(=O)c1cc2cc(COC)ccc2o1 | 127% (inactive) | –
O=C(CN1C(=O)c2cccc3cccc1c23)Nc1ccccc1 | 6.14% (inactive) | –
CCOc1ccccc1CN1CCN(C2CCC2)CC1CCO (stereo unspecified) | -8.22% (inactive) | –
Cc1ccc(OCCOc2cccc(/C=N/NC(N)=O)c2)cc1 | -1.16% (inactive) | –
Cc1noc(NS(=O)(=O)c2ccc(NC(=O)C34CCC(CC3)C4)cc2)c1C | -16.6% (inactive) | –
COC(=O)c1ccc2c(C(C)(C)O)c(C(C)(C)O)[nH]c2c1 | 57.4% (inactive) | –
CCc1ccc(CN(C)C(=O)CCc2nnc(-c3ccc(-c4ccccc4)cc3)o2)nc1 | – | 11.7 µM (active)
CC(C)=CCCC(C)CN1CCC(n2nccc2NC(=O)c2ccccc2)CC1 (stereo unspecified) | – | 14.7 µM (active)
CC(C(=O)NCCc1ccc(S(N)(=O)=O)cc1)N1C(=O)CC(C)(C)Sc2ccccc21 (stereo unspecified) | 8.48% (inactive) | –
CCCCc1ccc(NC(=S)NCCCN2CCOCC2)cc1 | -2.79% (inactive) | –
COC(=O)c1ccccc1NC(=O)CSc1nnnn1C | -13.6% (inactive) | –
COC(=O)c1ccc(S(=O)(=O)N2CCc3ccccc3C2)cc1 | 4.42% (inactive) | –
COc1cccc(-c2nnc(NC(=O)c3ccc(S(=O)(=O)N(CC(C)C)CC(C)C)cc3)o2)c1 | – | 1.65 µM (active)
COc1ccc(N(C)C(=O)CCS(=O)(=O)c2cccc3nsnc23)cc1 | 6.94% (inactive) | –
Cc1cc(-c2ccc(/C=N/n3cnnc3)o2)c([N+](=O)[O-])cc1C | 7.32% (inactive) | –
CCOc1ccc(NC(=O)CC(Cc2ccc(Cl)cc2)C(=O)O)cc1 (stereo unspecified) | -6.41% (inactive) | –
O=C(Cn1nnc2ccccc2c1=O)NCc1ccc(Cl)cc1 | 81.2% (inactive) | –

Structure (SMILES) | activity change, negative = inhibition | Potency
Cc1nc2ncnn2c(C)c1CCC(=O)N1CCN(C(=O)c2ccco2)CC1 | 37% (inactive) | –
CCOC(=O)C1C(c2ccc(Cl)cc2)NC(=S)NC1(O)C(F)(F)F (stereo unspecified) | 7.76% (inactive) | –
Cc1ccc(CN2CC(C(=O)N3CCN(S(=O)(=O)c4ccccc4)CC3)CC2=O)cc1 (stereo unspecified) | -5.27% (inactive) | –
COc1ccc(S(=O)(=O)NC(C)C)cc1C(=O)NC1CCCCC1 | -13.1% (inactive) | –
C#CCOCCOCCOCCNc1nc(N2CCN(C(=O)CCCCCCCCCCNC(=O)[C@H](CCCCN)n3cc(C)nn3)CC2)nc(N2CCN(C(=O)CCCCCCCCCCNC(=O)[C@H](CO)n3cc(CCCSC)nn3)CC2)n1 | – | 0.294 µM (active)
CCOc1ccc(-n2cnc3c(=O)[nH]c(N)nc32)cc1 | 1.24% (inactive) | –
NC(=O)c1ccc(-c2csnn2)cc1 | 19% (inactive) | –
CSC1=N/C(=C\c2ccc3c(c2)OCO3)C(=O)S1 | -18.9% (inactive) | –
Brc1ccccc1C1Nc2cccc3cccc(c23)N1 | 0% (inactive) | –
CN(Cc1ccccc1)CC(O)COc1ccc(CNCc2cc3ccccc3s2)cc1 (stereo unspecified) | – | 4.15 µM (active)
COc1ccc(NC(=O)CN(C)C(=O)c2ccc(COc3ccccc3)o2)cc1 | -4.52% (inactive) | –
CN(Cc1cnccn1)C(=O)c1cc(COc2cccc(C(F)(F)F)c2)on1 | -9.17% (inactive) | –
COc1cccc(C2=CC(=O)C[C@H](c3ccc(F)cc3)C2)c1OC | 1.99% (inactive) | –
Cn1c(=O)[nH]c(=O)c2c1nc(N1CCCCCC1)n2CC(=O)c1ccccc1 | -12.3% (inactive) | –
CCOC(=O)N1CCC(NC(=O)Cc2cn(C)c3ccccc23)CC1 | 34.3% (inactive) | –
Cc1ccccc1OC(=O)Cn1c(C(F)(F)F)nc2ccccc21 | 42.4% (inactive) | –
CC(C)CN(CC(C)C)C(=O)CN1c2cccc3cccc(c23)S1(=O)=O | -0.0528% (inactive) | –
O=C(Nc1ccc(N2CCN(C(=O)C3CC3)CC2)cc1)c1cccs1 | -4.99% (inactive) | –
O=C(NC1CCN(C(=S)NCc2ccco2)CC1)c1ccc(F)cc1 | – | 2.94 µM (active)
Cc1cc(C)c(C(=O)CSc2nc(C)cc(=O)[nH]2)c(C)c1 | 19.3% (inactive) | –
O=C(NCC1CCN(Cc2ccccc2Cl)CC1)Nc1cccc(Cl)c1 | – | 1.65 µM (active)
O=c1cc(N2CCCCC2)c(-c2ccccc2)nn1Cc1cccc(F)c1 | – | 11.7 µM (active)
c1ccc(-c2nccc(-c3ccc(-n4cnc5ccccc54)cc3)n2)nc1 | – | 4.15 µM (active)
